# From ChEMBL document CHEMBL3988442, “University of Dundee, Small-Polar-MMV Screening Library” (2021)
# About 960 (1.5%) of roughly 66,000 compounds showed an effect of 50% or more. Only a selection was taken, and strong results are over-represented in it overall.
# System: Trypanosoma brucei
# Assay: Trypanosoma brucei 72 hour study
# Format: functional, organism-based
# Design: scale not given: in the data most compounds retested in dose-response had high values
smiles,measurement,setting,value
O=C1CCCN1C(CNS(=O)(=O)C1CC1)Cc1cccc(F)c1 (centres undefined),Percent Effect,"30 µM, 30.03 µM",7.214%
Cc1sc2c(C3CCCN(S(C)(=O)=O)C3)nc(C)n2c1C (centres undefined),Percent Effect,"30.3 µM, […]",73.25%
Cc1sc2c(C3CCCN(C(C)C)C3)nc(C)n2c1C (centres undefined),Percent Effect,"30.3 µM, […]",-21.43%
COCCN1CCCC(c2nc(C)n3c(C)c(C)sc23)C1 (centres undefined),Percent Effect,"30.3 µM, […]",-27.06%
O=C(O)C(F)(F)F.c1cncc(CN2Cc3nccn3CC(Cn3cncn3)C2)c1 (centres undefined),Percent Effect,"30 µM, 30.03 µM",-73.02%
COc1ccc(C2(CNC(C)c3nnc(C)o3)CCCCC2)cc1 (centres undefined),Percent Effect,"30.3 µM, […]",100.1%
Cc1nnc(C(C)NCC2(c3ccc(Cl)cc3)CCCC2)o1 (centres undefined),Percent Effect,"30.3 µM, […]",-10.5%
Cc1cccc(C2(CNC(C)c3nnc(C)o3)CCCC2)c1 (centres undefined),Percent Effect,"30.3 µM, […]",99.4%
Cc1nnc(C(C)NCC2(c3ccc(Cl)cc3)CCOCC2)o1 (centres undefined),Percent Effect,"30.3 µM, […]",-12.99%
COc1cccc(C2(CNC(C)c3nnc(C)o3)CCCC2)c1 (centres undefined),Percent Effect,"30.3 µM, […]",-15.21%
Cc1nnc(C(C)NCC2(c3ccc(F)cc3)CCCCC2)o1 (centres undefined),Percent Effect,"30.3 µM, […]",9.19%
Cc1nccc(CNC(=O)NC(c2ncc(C)s2)C2CC2)n1 (centres undefined),Percent Effect,"30 µM, 30.03 µM",-69.67%
CN(C)CCOCc1nnc2n1CCN(Cc1ccco1)CC2.O=C(O)C(F)(F)F.O=C(O)C(F)(F)F,Percent Effect,"30.3 µM, […]",-5.145%
CCC1=N[C@@]2(CC[C@@H]3CN(Cc4ccc(C)cc4)C[C@@H]32)C(=O)N1C.O=C(O)C(F)(F)F,Percent Effect,"30.3 µM, […]",-61.95%
O=C(O)C(F)(F)F.O=C1CC2(CCCCN2C(=O)c2ccncc2)CN1CC1CC1 (centres undefined),Percent Effect,"30.3 µM, […]",-11.8%
O=C(CCn1cncn1)N1CCCC1c1noc(C2CC2)n1 (centres undefined),Percent Effect,10 µM,-39.57%
COCCN1CCC2(CC1)CC(NC(=O)C1CC1)c1ccccc1O2.O=C(O)C(F)(F)F (centres undefined),Percent Effect,"30.3 µM, […]",-14.66%
Fc1ccc2[nH]c3c(c2c1)CCN1C(c2ccncc2)N2CCC31CC2 (centres undefined),Percent Effect,"30.3 µM, […]",100.7%
Fc1ccc2[nH]c3c(c2c1)CCN1C(c2ccccn2)N2CCC31CC2 (centres undefined),Percent Effect,"30.3 µM, […]",100.3%
O=C(N1CCC(OCc2ccccn2)CC1)C1(c2ccc(F)cc2)CC1,Percent Effect,"30 µM, 30.03 µM",-36.15%
CC(=O)NC1CCCc2c1[nH]c1ccc(F)cc21 (centres undefined),Percent Effect,"30 µM, 30.03 µM",-27.6%
Fc1ccc2[nH]c(C3CCCN3CCc3ccccn3)nc2c1 (centres undefined),Percent Effect,"30 µM, 30.03 µM",22.71%
Cc1nc(Nc2ncccn2)cc(C2CCN(CC(C)C)C2)n1 (centres undefined),Percent Effect,"30.3 µM, […]",4.591%
CN(CCCOc1ccccc1Cl)C(=O)CN1C[C@@H]2CC[C@H](CC1=O)N2,Percent Effect,"30.3 µM, […]",-75.76%
COc1ccccc1-c1ncc(CN2CCCC[C@H](N(C)C)C2)s1,Percent Effect,"30.3 µM, […]",40.64%
COc1ccccc1-c1ncc(CN2C[C@@H](N(C)C)[C@H](C(C)C)C2)s1,Percent Effect,"30.3 µM, […]",89.3%
COc1ccccc1-c1ncc(CN2C[C@H](O)[C@@H](N3CCCC3)C2)s1,Percent Effect,"30.3 µM, […]",20.14%
COc1ccc(C2CCCN2C(=O)NCCCn2ccnc2)cc1 (centres undefined),Percent Effect,"30.3 µM, […]",-18.05%
CC(Nc1ncnc2c1CCNC2)c1ccc(C(C)(C)C)cc1 (centres undefined),Percent Effect,"30.3 µM, […]",90.36%
CCOc1ccc(C(C)Nc2ncnc3c2CCNC3)cc1OCC (centres undefined),Percent Effect,"30.3 µM, […]",2.402%
CC(Nc1ncnc2c1CCNCC2)c1nc2c(s1)CCCC2 (centres undefined),Percent Effect,"30 µM, 30.03 µM",6.589%
Cc1cc(C)n(CC(C)Nc2ncnc3c2CCNC3)n1 (centres undefined),Percent Effect,"30 µM, 30.03 µM",-30.59%
Cc1ccccc1C(Nc1ncnc2c1CCNC2)c1ccccc1 (centres undefined),Percent Effect,"30 µM, 30.03 µM",-12.11%
CC(Nc1ncnc2c1CCNC2)c1ccc2c(c1)CCCC2 (centres undefined),Percent Effect,"30.3 µM, […]",100.2%
CCCc1ccc(C(C)Nc2ncnc3c2CCNC3)cc1 (centres undefined),Percent Effect,"30.3 µM, […]",56.69%
CC(C)Nc1ncnc2c1CCNCC2,Percent Effect,"30.3 µM, […]",-40.35%
Cc1ccccc1C(CNc1ncnc2c1CCNC2)N(C)C (centres undefined),Percent Effect,"30 µM, 30.03 µM",-30.9%
CCNC(c1ccc(F)cc1)c1cccnc1 (centres undefined),Percent Effect,"30 µM, 30.03 µM",-17.98%
O=C(O)C(F)(F)F.O=C(c1cccs1)N1CC[C@@H](N2CCOCC2)[C@@H]1Cc1ccccc1,Percent Effect,"30 µM, 30.03 µM",16.01%
O=C(O)C(F)(F)F.O=C(O)[C@]12CCCN(CC3CCOC3)C[C@H]1CN(c1ncccn1)C2 (some centres undefined),Percent Effect,"30.3 µM, […]",-92.21%
Cc1cccc(C(=O)N2CCCN(CCCSCC#N)CC2)c1,Percent Effect,"30 µM, 30.03 µM",-25.24%
O=C(O)C(F)(F)F.O=C(c1ccccc1)N1CCC[C@]2(C[C@@H](Oc3ncccc3F)CO2)C1,Percent Effect,"30 µM, 30.03 µM",-46.98%
CC(C)CC(=O)NCCn1nc(C2CCNC2)c2cccnc21.Cl (centres undefined),Percent Effect,"30.3 µM, […]",2.604%
CC(=O)N1N=C(c2ccco2)OC1C(=O)N(C)CCc1ccccc1 (centres undefined),Percent Effect,"30.3 µM, […]",-0.7394%
same,Percent Effect,"10 mM, 10 mM as filed; unlikely as a test dose",-39.66%
CC(=O)N1N=C(c2ccco2)OC1C(=O)N(CC(C)C)CC(C)C (centres undefined),Percent Effect,"30.3 µM, […]",65.41%
same,Percent Effect,"10 mM, 10 mM as filed; unlikely as a test dose",-14.31%
CC(=O)N1N=C(c2ccco2)OC1C(=O)NCC(C)C (centres undefined),Percent Effect,"30.3 µM, […]",15.99%
same,Percent Effect,"10 mM, 10 mM as filed; unlikely as a test dose",-43.02%
CCCc1nc(N2CCCN(c3ncccn3)CC2)c2cnn(C)c2n1,Percent Effect,"30 µM, 30.03 µM",-12.92%
CCCc1nc(N2CCCN(c3ccncc3)CC2)c2cnn(C)c2n1,Percent Effect,"30 µM, 30.03 µM",59.27%
CCCc1nc(N2CCN(Cc3ccccn3)CC2)c2cnn(C)c2n1,Percent Effect,"30 µM, 30.03 µM",36.81%
CC(=O)N1CCC(n2nccc2-c2cnc(N)nc2)CC1,Percent Effect,"30.3 µM, […]",-9.866%
Cn1ncc2c(N[C@H]3CCCC[C@@H]3O)nc(C(C)(C)C)nc21,Percent Effect,"30.3 µM, […]",-1.471%
Cn1ncc2c(NC3CCCN(C(=O)C4CC4)C3)nc(C(C)(C)C)nc21 (centres undefined),Percent Effect,"30 µM, 30.03 µM",43.28%
Cn1ncc2c(N[C@H]3CC[C@@H](N)CC3)nc(C(C)(C)C)nc21,Percent Effect,"30.3 µM, […]",99.86%
Cc1cccc(C(=O)N2C[C@@H]3CCN(c4cccnc4)C[C@@H]3C2)c1.O=C(O)C(F)(F)F,Percent Effect,"30 µM, 30.03 µM",1.381%
COCCN1C(=O)CC[C@@H]2[C@H]1CCN2Cc1cccc(C#N)c1.O=C(O)C(F)(F)F,Percent Effect,"30.3 µM, […]",-247.8%
CCCN(Cc1ccccc1O)S(=O)(=O)N(C)CC,Percent Effect,"30 µM, 30.03 µM",-50.11%
CCCN(Cc1ccccc1O)S(=O)(=O)C(C)CC (centres undefined),Percent Effect,"30 µM, 30.03 µM",101.6%
CCC(C)S(=O)(=O)N(Cc1ccco1)Cc1ccccc1O (centres undefined),Percent Effect,"30 µM, 30.03 µM",-17.24%
Cl.Nc1ccc(-c2cnc(C3CCCN3)cn2)cn1 (centres undefined),Percent Effect,"30.3 µM, […]",19.85%
Cc1ccc(N2CCc3sc(C(=O)N4CCOCC4)cc32)nn1,Percent Effect,"30.3 µM, […]",-27.02%
Cc1ccc(N2CCc3sc(C(=O)NCCN4CCCC4)cc32)nn1,Percent Effect,"30.3 µM, […]",54.03%
O=C(NCCN1CCCC1)c1cc2c(s1)CCN2c1ncccn1,Percent Effect,"30.3 µM, […]",35.85%
Cc1cc(C(=O)N2CC[C@H]3[C@H](C[C@@H](CN4CCCC4)N3C)C2)c(C)o1.O=C(O)C(F)(F)F.O=C(O)C(F)(F)F,Percent Effect,"30.3 µM, […]",-13.25%
Cl.O=C(NCCn1nc(C2CCNC2)c2cccnc21)C1CCC1 (centres undefined),Percent Effect,"30.3 µM, […]",-2.901%
Cc1cc(C)c2c(N3CCN(C(=O)N(C)C)CC3)ncnc2n1,Percent Effect,"30 µM, 30.03 µM",-10.57%
O=C(c1cccc(Cl)c1)C1CCCN(c2nnc(C3CCC3)o2)C1 (centres undefined),Percent Effect,"30 µM, 30.03 µM",75.84%
O=C(c1cccnc1)C1CCCN(c2nnc(C3CC3)o2)C1 (centres undefined),Percent Effect,"30 µM, 30.03 µM",-35.25%
Cc1nnc(N2CCCC(C(=O)c3cccc(Cl)c3)C2)o1 (centres undefined),Percent Effect,"30 µM, 30.03 µM",-2.386%
NCCn1cc(C(=O)N2CCCCCC2c2ccco2)nn1 (centres undefined),Percent Effect,"30 µM, 30.03 µM",-18.67%
Oc1cc(C2CCCCN2Cc2cccs2)nc(-c2ccccn2)n1 (centres undefined),Percent Effect,"30.3 µM, […]",99.61%
Oc1cc(C2CCCCN2Cc2ccsc2)nc(-c2ccncc2)n1 (centres undefined),Percent Effect,"30.3 µM, […]",-12.11%
Oc1cc(-c2nccs2)nc(C2CCN(Cc3cccs3)CC2)n1,Percent Effect,"30.3 µM, […]",-16.93%
Cn1ncc2ccc(C3CCCN(Cc4cccs4)C3)nc21 (centres undefined),Percent Effect,"30.3 µM, […]",11.55%
Oc1cc(C2CCCCN2Cc2cccs2)nc(-c2ccncc2)n1 (centres undefined),Percent Effect,"30.3 µM, […]",-2.917%
Oc1cc(C2CCCN(Cc3cccs3)C2)nc(-c2ccccn2)n1 (centres undefined),Percent Effect,"30.3 µM, […]",100.2%
O=C(CCn1cc(Cl)cn1)Nc1ccc2c(c1)OCCO2,Percent Effect,"30 µM, 30.03 µM",-17.81%
CN(C)c1ccc(C(=O)N2CCCN(C3CCCCC3)CC2)cn1,Percent Effect,"30.3 µM, […]",-15.89%
Cc1ccc(Cc2cnc(C3CCNCC3)cn2)cc1.Cl,Percent Effect,"30.3 µM, […]",-22.29%
O=S(=O)(NCC(c1ccsc1)N1CCCCCC1)c1cccs1 (centres undefined),Percent Effect,"30 µM, 30.03 µM",-20.18%
Oc1nc(N2CCOCC2)nc2c1CCN(Cc1ccccc1)CC2,Percent Effect,"30.3 µM, […]",-21.1%
Oc1nc(N2CCOCC2)nc2c1CCN(Cc1cccc(F)c1)CC2,Percent Effect,"30.3 µM, […]",-14.28%
Oc1nc(N2CCOCC2)nc2c1CCN(Cc1ccc(F)cc1)CC2,Percent Effect,"30.3 µM, […]",100.3%
CC(C)c1nc(CCN(C)c2nccc(N3CCCC(O)C3)n2)no1 (centres undefined),Percent Effect,"30.3 µM, […]",3.693%
Cc1cc(C(=O)N2CC[C@H]3[C@H]2CCN3S(C)(=O)=O)c(C)o1,Percent Effect,"30.3 µM, […]",-71.76%
Cc1oncc1C(=O)N1CC[C@H]2[C@H]1CCN2S(C)(=O)=O,Percent Effect,"30.3 µM, […]",97.42%
Cc1oncc1C(=O)N1CC[C@H]2[C@@H]1CCC(=O)N2CC1CC1,Percent Effect,"30.3 µM, […]",-43.42%
Cc1cccc(CN2CCC3(CC2)CC(c2cccnc2)C(=O)N3C)n1.O=C(O)C(F)(F)F.O=C(O)C(F)(F)F (centres undefined),Percent Effect,"30.3 µM, […]",-33.95%
COCC(=O)N1CCC2(CC1)COCCN2Cc1ccc(F)cc1.O=C(O)C(F)(F)F,Percent Effect,"30 µM, 30.03 µM",14.27%
Cc1nc(CC2CCN(Cc3ccc(CCC(C)(C)O)cc3)CC2)no1,Percent Effect,"30.3 µM, […]",-0.2557%
Cc1noc2nc(C3CCN(CC4CCCCC4)CC3)cc(C(F)F)c12.Cl,Percent Effect,"30.3 µM, […]",30.15%
CCn1nc(C)c2ccn(CC(=O)NCCCOC)c(=O)c21,Percent Effect,"30 µM, 30.03 µM",9.008%
O=C(c1cccs1)N1C[C@H]2CCC[C@@]2(COCC2CCOCC2)C1,Percent Effect,"30 µM, 30.03 µM",13.05%
O=C(O)C(F)(F)F.O=C(c1ccccn1)N1C[C@H]2CCC[C@@]2(COCC2CCOCC2)C1,Percent Effect,"30 µM, 30.03 µM",14.59%
O=C(c1ccncn1)N1C[C@H]2CCC[C@@]2(COCC2CCOCC2)C1,Percent Effect,"30 µM, 30.03 µM",54.31%
Cc1ccsc1C(=O)N1CCCN(Cc2cscn2)CC1,Percent Effect,10 µM,-20.65%
CN(C)C(=O)[C@H]1CCS(=O)(=O)[C@@H]2CN(c3ncccn3)C[C@H]12,Percent Effect,"30.3 µM, […]",-0.441%
